# Assay results from PubChem BioAssay AID651747 (Johns Hopkins Ion Channel Center, 2012).
# Out of some 2,400 compounds screened, about 950 (40%) were called active.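 Rule for the calls: active = thallium flux ratio, averaged over three wells, more than 5 SD below the buffer control mean; inactive = the rest.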 Shown is part of a subset that was picked to be rich in actives.
# Test: nonspecific thallium influx blockers, KCNK3-free cells – cell-based, non-induced KCNK3 line, FluxOR thallium, triplicate, counter-screen for KCNK3 inhibitor project, primary screen (AID 651747);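 note: host cells are CHO cells without KCNK3 induction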;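 for thallium flux ratio (lower = more inhibition): ratio is peak minus trough fluorescence over baseline then normalized to buffer controls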
# Conditions: non-induced KCNK3 parental cells, at 10 µM; outcome: FluxOR thallium flux; thallium flux ratio (lower = more inhibition): stronger effect = lower value
row,Structure (SMILES),thallium flux ratio (lower = more inhibition)
1,COc1ccccc1C1=NCc2nnc(CSC)n2-c2ccc(Cl)cc21,inactive
2,CCOC(=O)C1SC2(C(F)(F)C(F)F)CC1(O)c1c(c(OC)c3occc3c1OC)O2 (stereo not drawn),0.16 (active)
3,CCCCCCN=C(CC)c1c(O)n(CCCC)c(=O)[nH]c1=O,0.126 (active)
